Data published in ChEMBL document CHEMBL3433997, “St. Jude Leishmania screening dataset” (2016).

Columns and labels:
Type in all cases: functional
[1] = target: Solute carrier family 2, facilitated glucose transporter member 1 (Homo sapiens) (UniProt P11166); assay: ST_JUDE_LEISH: Cytotoxicity at 2uM final concentration against transgenic Leishmania Mexicana promastigotes LmGLUT1 that are glucose transport deficient and complemented with the human glucose transporter GLUT1. Activity is measured by DNA content using SYBR green in vitro
[2] = target: Hexose transporter 1 (Plasmodium falciparum) (UniProt O97467); assay: ST_JUDE_LEISH: Cytotoxicity at 2uM final concentration against transgenic Leishmania Mexicana promastigotes LmPfHT that are glucose transport deficient and complemented with the Plasmodium falciparum hexose transporter. Activity is measured by DNA content using SYBR green in vitro
[3] = target: Glucose transporter (Leishmania mexicana) (UniProt O61059); assay: ST_JUDE_LEISH: Cytotoxicity at 2uM final concentration against transgenic Leishmania Mexicana promastigotes LmGT2 that are glucose transport deficient and complemented with the L. Mexicana glucose transporter 2. Activity is measured by DNA content using SYBR green in vitro

Solute carrier family 2, facilitated glucose transporter member 1 (Homo sapiens), sequence (P11166 whole entry): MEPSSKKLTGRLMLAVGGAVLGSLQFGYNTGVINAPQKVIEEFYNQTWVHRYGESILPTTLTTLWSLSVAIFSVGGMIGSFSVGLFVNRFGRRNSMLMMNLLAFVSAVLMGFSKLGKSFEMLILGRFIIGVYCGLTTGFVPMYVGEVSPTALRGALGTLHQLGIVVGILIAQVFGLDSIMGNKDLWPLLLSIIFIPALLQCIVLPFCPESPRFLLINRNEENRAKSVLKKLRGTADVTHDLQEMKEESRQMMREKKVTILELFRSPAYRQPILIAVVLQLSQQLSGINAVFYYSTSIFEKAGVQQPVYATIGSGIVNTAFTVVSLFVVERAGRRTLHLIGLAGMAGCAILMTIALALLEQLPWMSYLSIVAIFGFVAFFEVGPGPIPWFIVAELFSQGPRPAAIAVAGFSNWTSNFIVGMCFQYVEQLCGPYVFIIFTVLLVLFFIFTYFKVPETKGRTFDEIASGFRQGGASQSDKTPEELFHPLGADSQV

Row | SMILES | inhibition [1] | inhibition [2] | inhibition [3]
1 | Cc1cc(N)ncc1-c1ccc(NC(=O)Nc2cc(C(F)(F)F)ccc2F)cc1 | 2.41% | 2.25% | 1.43%
2 | Cc1nc(N/C=C/c2ccc(O)cc2)cc(N2CCCC2)n1 | 8.44% | 6.81% | 7.13%
3 | CC(C)CCNC(=N)Nc1ccc(OCCCCCOc2ccc(NC(=N)NCCC(C)C)cc2)cc1 | 6.46% | 3.87% | -1.73%
4 | Cc1cccc(NC(=O)c2ccc(C(=O)NC3CCN(CC4CCCCC4)C3)cc2)c1 (stereo unspecified) | 5.04% | 3.98% | -1.15%
5 | COc1cc(NC(=O)N2CCOC(CCN3CCC4(CCc5ccccc54)CC3)(c3ccc(Cl)c(Cl)c3)C2)cc(OC)c1OC (stereo unspecified) | 18.1% | 15.1% | 14.1%
6 | O=C(Nc1ccccc1)c1ccc(-c2cc3ccncc3cc2OC2CCNCC2)s1 | -3.12% | 3.86% | -3.49%
7 | CCOc1cc(NCCSCc2nc[nH]c2C)nc2ccccc12 | -1.28% | -0.61% | -3.84%
8 | CC(Oc1cccc(Cl)c1)C(=O)N1CCc2ccccc21 (stereo unspecified) | -1.29% | -1.34% | -1.29%
9 | COc1ccccc1C1CCN(C2CCC(NC(=O)c3cc(-c4ccc(Cl)cc4)cs3)CC2)CC1 (stereo unspecified) | -0.61% | 2.96% | 0.71%
10 | CCCCSc1nc2c(c(=O)n1Cc1ccco1)C1(CCCCC1)Cc1ccccc1-2 | 0.71% | 1.36% | 1.89%
11 | COc1ccc(CNc2ncnc3c2[nH]c2ccc(F)cc23)cc1 | 7.12% | 7.69% | 4.52%
12 | CC(=O)c1c(CC(=O)O)c2ccccc2n1O | 2.28% | 4.52% | 3.07%
13 | CC(=O)Nc1ccc(CN2CCc3ccc(NS(=O)(=O)c4ccc(-c5cccc(C(F)(F)F)c5)cc4)cc3CC2)s1 | 2.54% | 2.18% | 3.46%
14 | CCOC(=O)c1nc(-c2cccnc2)[nH]c1NC(=S)NCc1ccccc1 | 1.58% | 0.92% | 3.75%
15 | Cc1cc(NCCC(=O)NCCOc2ccccc2)nc(Nc2ccccc2)n1 | 5.24% | 4.64% | 0.05%
16 | COc1nc2c(CCN3CCC(NCc4ccc5c(c4)NC(=O)CO5)CC3)c(Cl)cnc2cc1F | 3.07% | 0.9% | 1.45%
17 | CCCCCC(C)C(C)c1cc(O)c2c(c1)OC(C)(C)CC2c1cc[n+]([O-])cc1 (stereo unspecified) | 3.19% | 4.07% | 4.64%
18 | O=c1c2sc(-c3ccc(Cl)cc3)cc2ncn1Cc1ccc(OCCN2CCCC2)c2ccccc12 | 4.34% | 2.61% | 1.85%
19 | COc1cc(NC(=O)/C=C/c2cc(F)cc(F)c2F)cc(OCCN2CCC(O)(c3ccccc3)CC2)c1 | 3.43% | 1.97% | 2.47%
20 | O=C(/C=C/c1ccc(Cl)c(Cl)c1)NC1CCC(CN2CCC(c3nc4ccccc4s3)CC2)CC1 (stereo unspecified) | 0.92% | 5.64% | -1.65%
21 | O=C(/C=C/c1ccc(Cl)c(Cl)c1)NCC(CCCN1CCC(c2c[nH]c3ccccc23)CC1)c1ccccc1 (stereo unspecified) | 3.06% | -1.36% | 2.05%
22 | CCc1ccccc1N=C1c2c(cccc2[N+](=O)[O-])C(=O)C1C(C)=O (stereo unspecified) | -1.62% | -1.21% | -2.14%
23 | CN1CCC(Oc2ccc(CN3CC[C@H](NC(=O)c4ccc(Cl)c(Cl)c4)C3)c3ccccc23)C1 (stereo partly specified) | 2.7% | 4.41% | 3.37%
24 | CC(C)Oc1cc2c(cc1NS(=O)(=O)c1ccc(-c3ccc(Cl)cc3)cc1F)CCN(C)CC2 | 1.27% | 0.75% | -0.15%
25 | CCCCCCCN1CC[C@@H](CCCc2ccnc3ccc(OCC4CCCNC4)cc23)[C@@H](CC)C1 (stereo partly specified) | 4.6% | 3.17% | 1.43%
26 | CN(C)CCN(C)Cc1ccc(-c2ccc(NC(=O)c3cccc(C#N)c3)cc2)cc1 | 3.64% | 2.58% | 0.19%

Row | SMILES | inhibition [1] | inhibition [2] | inhibition [3]
27 | CCN1CCN(c2cc(C)c3cc(NC(=O)c4ccc(OC)c(OC)c4)ccc3n2)CC1 | 0.58% | 0.53% | 0.24%
28 | COc1ccc2c(=NN=Cc3ccccc3Cl)cc(C)[nH]c2c1 | 0.91% | 0.95% | 0.2%
29 | CC(C)CN(c1nc(C(=O)NNC(=O)[C@H](CC2CC2)NC(=O)c2cc3cc(OCCN4CCCCC4)ccc3o2)cs1)C1CC1 | -3.13% | 0.58% | 0.46%
30 | CCN1CCC(N(CCCCCCc2ccc(C(F)(F)F)cc2)C(=O)Cn2c(CCc3cccc(F)c3F)cc(=O)c3ccccc32)CC1 | 5.17% | 3.94% | 2.53%
31 | O=C1COC2(CN1C1CCN(Cc3ccc(O)cc3Cl)C1)c1ccccc1-c1ccccc12 (stereo unspecified) | 2.42% | 2.74% | 1.29%
32 | CCNc1cc(C(=O)N[C@@H](Cc2ccc(F)c(F)c2)[C@H](O)CNCc2cccc(OC)c2)cc(N2CCCCS2(=O)=O)c1 | -0.26% | 0.17% | -0.12%
33 | Cc1cc(C)c(C(=O)Nc2ccc3nc(C)cc(N)c3c2)c(C)c1 | -0.82% | 1.52% | 2.61%
34 | NOCCCCOc1ccc(Br)cc1 | 3.74% | 5.13% | 2.59%
35 | O=C(Nc1cccc(-c2ccc(-c3nc4cc(C(F)(F)F)ccc4[nH]3)s2)c1)c1ccncc1 | 8.37% | 8.56% | 7.24%
36 | CN(Cc1ccc(-c2ccc(C(F)(F)F)cc2)cc1)C(=O)Cn1c(CCc2cccc(F)c2F)cc(=O)c2ccc(OCCCN3CCCCC3)cc21 | 1.01% | 0.66% | -0.5%
37 | CN1CCC(NCCS(=O)(=O)c2cccc(Nc3ccc(-c4cccc(F)c4)cn3)c2)CC1 | 0.4% | 0.91% | -0.71%
38 | O=C(NC(c1ccccc1)c1ccc2cccnc2c1O)c1ccccc1 (stereo unspecified) | 4.04% | 6.18% | 4.35%
39 | O=C(Nc1cccc(N2CCC(NCc3cccnc3)CC2)c1)c1cccc(C(F)(F)F)c1 | 1.16% | 1% | -0.6%
40 | COc1ccc(CCC(C)(C)NCC(O)c2cccc(C(F)(F)F)c2)cc1 (stereo unspecified) | 3.28% | 3.58% | 5.12%
41 | N=C(N)c1ccc2[nH]c(SCc3ccccc3)nc2c1 | 1.18% | 1.38% | 0.24%
42 | O=S(=O)(c1ccc(OCc2ccc(Cl)cc2)cc1)c1cc2c(cc1OCc1ccccc1)CCN(C1CCC1)CC2 | 7.19% | 4.84% | 7.79%
43 | COc1ccc2nc(C)cc(Nc3ccc(Oc4ccc5ccccc5c4)c(Cl)c3)c2c1 | 7.14% | 7.63% | 1.45%
44 | Cc1cccc2nc(-c3cccc(-c4cccc(CN5CCCC5CN)c4)c3)[nH]c12 (stereo unspecified) | -0.26% | -1.1% | -2.17%
45 | COc1ccc(CNC2CCN(C)CC2)cc1-c1ccc(S(=O)(=O)NCCc2ccccn2)cc1 | -0.85% | 0.85% | -0.1%
46 | NS(=O)(=O)c1ccc(Nc2nccc(-c3c(-c4cccc(NC(=O)c5c(F)cccc5F)c4)nn4ccccc34)n2)cc1 | 11.8% | 14.8% | 8.76%
47 | CC(=O)Oc1c(Br)c(C)nc(C)c1-c1ccc(Oc2ccc(OC(F)(F)F)cc2)cc1 | 1.58% | 0.11% | 0.37%
48 | O=C(CCn1c2ccccc2c2ccccc21)NN=Cc1ccco1 | 7.25% | 5.11% | 4.19%
49 | CCN(CC)CCN(Cc1ccc(-c2ccc(C(F)(F)F)cc2)cc1)C(=O)Cn1c(CCc2cccc(F)c2F)cc(=O)cc1-c1ccccc1 | 1.88% | 3.45% | -1.71%
50 | O=C(Nc1ccc(Cl)cc1)Nc1ccc(OCC(O)CN2CCCCC2)cc1 (stereo unspecified) | 7.33% | 8.27% | 7.64%
51 | Cc1cccc2nc(-c3ccc(-c4ccc(NC(=O)NCc5cccc(F)c5)cc4)cc3)[nH]c12 | 11.4% | 12.2% | 10.3%
52 | CC(C)Sc1nc2c(c(=O)n1CCc1ccccc1)C1(CCCC1)Cc1ccccc1-2 | 1.78% | 2.51% | 2.88%
